Reference: PubChem BioAssay (NCATS)
Where “and” joins values, the source holds several entries; their conditions need not be identical. Equal entries are not always repeated. Records with an inconclusive call do not appear. Values without a mark were called inactive. Calls follow the shape of the dose curve; as a rule, active = well fitted inhibition curve with a large enough effect; inconclusive = small, poorly fitted or top-dose-only effect; inactive = flat fitted curve, though single readings scatter. Where a SMILES comes first, the peptide text is derived from it. [ ]: non-standard residue; d: D form. pGlu = O=C1CC[C@@H](C(=O)O)N1

tested on: KB-3-1; test: Cytotoxic Profiling of Annotated Libraries Using Quantitative High-Throughput Screening (AID 1296008); conditions: Five cell lines viability, CellTiter-Glo ATP luminescence, 48-72 h; max response: active compounds read low; also: nearly all actives have a fitted effect of over 60% in size
Outline: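 Cells exposed to compounds for 48 or 72 hr at 37 degrees Celsius. Viability read as ATP-coupled luminescence with CellTiter-Glo after 10 min at room temperature.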
% is scaled to controls: 0 for no effect and ±100 for the full control effect.

SMILES	max response
CCN(CC)C(=O)c1cccnc1	-8.56%
CC(=O)OCC(=O)[C@@]1(O)CC[C@H]2[C@@H]3CCC4=CC(=O)CC[C@]4(C)C3=CC[C@@]21C	-7.13%
NC(=O)OC[C@@H]1[C@H](NC(=O)/C(=N\OCC(=O)O)c2csc(N)n2)C(=O)N1S(=O)(=O)O	-1.39%
[O]=[Bi][O]C(=O)[O][Bi]=[O]	-15.6%
CC(CC=O)CCCC(C)(C)O (configuration not stated)	7.65%
O=C1NCCN1c1ncc([N+](=O)[O-])s1	1.83%
CCN1C(=O)NC(c2ccccc2)C1=O (configuration not stated)	16.5%
CCN(CC)CCOC(=O)c1cccnc1	21.6%
CC[C@H]1OC(=O)C[C@@H](O)[C@H](C)[C@@H](O[C@@H]2O[C@H](C)[C@@H](O[C@H]3C[C@@](C)(O)[C@@H](O)[C@H](C)O3)[C@H](N(C)C)[C@H]2O)[C@@H](CC=O)C[C@@H](C)C(=O)/C=C/C(C)=C/[C@@H]1CO[C@@H]1O[C@H](C)[C@@H](O)[C@@H](OC)[C@H]1OC	31.7% and -4.31%
CCOC(C)OCC	-6.86%
CC(=C\c1ccccc1)/C=C1/SC(=S)N(CC(=O)O)C1=O	3.64%
C[C@@H](O)[C@H]1C(=O)N2C(C(=O)[O-])=C(SC3Cn4cnc[n+]4C3)[C@H](C)[C@H]12 (some centres not stated)	1.34%
CCC(=O)OC(OP(=O)(CCCCc1ccccc1)CC(=O)N1C[C@H](C2CCCCC2)C[C@H]1C(=O)O)C(C)C (some centres not stated)	3.39%
NC(=O)[C@@H]1CCCN1C(=O)[C@H](Cc1cnc[nH]1)NC(=O)[C@@H]1CCC(=O)N1	0.162%
C[C@H](O)CN(C)C	10.7%
CC[C@H](C)[C@H](NC(=O)[C@H](Cc1ccccc1)NC(=O)[C@H](C)NC(=O)[C@H](CC(=O)O)NC(=O)[C@H](CCCCN)NC(=O)[C@H](CO)NC(=O)[C@@H]1CCCN1C(=O)[C@@H]1CCC(=O)N1)C(=O)NCC(=O)N[C@@H](CC(C)C)C(=O)N[C@@H](CCSC)C(N)=O ([pGlu]PSKDAFIGLM-NH2)	17.8%
O=C(NCCNCC(O)COc1ccc(O)cc1)N1CCOCC1 (configuration not stated)	1.66%
CNCC(O)c1ccc(OC(=O)C(C)(C)C)c(OC(=O)C(C)(C)C)c1 (configuration not stated)	-7.58%
CC(CCc1ccc(O)cc1)NCC(O)c1ccc(O)cc1 (configuration not stated)	9.04%

SMILES	max response
O=C1CCC(c2ccccc2)(C2CCN(Cc3ccccc3)CC2)C(=O)N1 (configuration not stated)	17.5%
CN1C(=O)C[C@@H](C(=O)N[C@@H](Cc2cnc[nH]2)C(=O)N2CCC[C@H]2C(N)=O)NC1=O	5.84%
Oc1ccc(Cl)c2c1CCC2	-14.4%
C[N+]1(C)[C@@H]2CC(OC(=O)C(O)(c3cccs3)c3cccs3)C[C@H]1[C@@H]1O[C@@H]12 (some centres not stated)	-8.8%
O=C(OCc1ccccc1)c1cccnc1	-9.74%
CNC(=O)OCc1cccc(COC(=O)NC)n1	2.4%
C=Cc1c(C)c2cc3nc(cc4[nH]c(cc5nc(cc1[nH]2)C(C)=C5CCC(=O)OC)c(CCC(=O)O)c4C)[C@@]1(C)C3=CC=C(C(=O)OC)[C@H]1C(=O)OC	-15.7%
COc1ccc(/C=C/C(=O)OCCC(C)C)cc1	-0.838%
CC(C)=CCC/C(C)=C/CC/C(C)=C/CC/C(C)=C/CC1=C(C)C(=O)c2ccccc2C1=O	5.32% and -12.9%
O=C(Cc1cccs1)N[C@@H]1C(=O)N2C(C(=O)[O-])=C(C[n+]3ccccc3)CS[C@H]12	6.88%
C[N@+]12CCCC[C@@H]1CCC(=C(c1cccs1)c1cccs1)C2	-14.7%
OC[C@@H](O)C(O)[C@H](O)CO	2.54%
CC(=O)O[C@@H]1CC2CCC1(C)C2(C)C (some centres not stated)	-0.31%
C=N[C@@H](C(=O)N[C@@H]1C(=O)N2[C@@H]1SC(C)(C)[C@@H]2C(=O)O)c1ccccc1	0.762%
CC[C@H](CC[C@@H](C)[C@H]1CC[C@H]2[C@@H]3CC=C4C[C@@H](O)CC[C@]4(C)[C@H]3CC[C@]12C)C(C)C	-4.33%
Cc1cc(C)c(NC(=O)C[C@H](CC(=O)O)c2cccc3ccccc23)c(C(=O)N2CCC3(CCCC3)CC2)c1	-2.39%
c1ccc2ccccc2c1	-0.155%
CCN(CC)CCOc1ccc2nc(N(C)C)sc2c1	-23.9%
